Test [1] is described as follows: small molecules captured by biotinylated probe aFSTL3 – biochemical, small-molecule microarray, fluorescence 635/667, stem cell growth factor project, primary screen (AID 1064).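 Also: measures binding of the biotinylated anti-FSTL3 antibody to printed compounds.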 The note with it: higher = more signal.
The nature of test [2]: binders from COS7 lysate, DM2A8 probe, primary screen, torsin A project, cell lysate, small-molecule microarray, fluorescence 635/667 (AID 1065). The note with it: higher = more signal, COS7 lysate expressing mutant human TOR1A.
The nature of test [3]: small molecules captured by biotinylated probe aFGF2 – biochemical, small-molecule microarray, fluorescence 635/667, stem cell growth factor project, primary screen (AID 1067).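 Also: measures binding of biotinylated aFGF2 protein to printed compounds on slides; z-score merges feature fluorescence and signal-to-noise across triplicate slides.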 The following applies: higher = more signal.
A short description of test [4]: small molecules captured by biotinylated probe aFGF10 – biochemical, small-molecule microarray, fluorescence 635/667, stem cell growth factor project, primary screen (AID 1071).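 Also: score merges 667 nm spot intensity and signal to noise from triplicate slides.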 The note with it: higher = more signal.
For test [5], the target named is Neurogenic locus notch homolog protein 2 (Homo sapiens) (UniProt Q04721). Briefly: small molecules binding Notch2 protein – biochemical, small-molecule microarray, 635 nm fluorescence, stem cell growth factors, primary screen (AID 1073). The note with it: higher = more signal.
Test [6] addresses Pro-neuregulin-1, membrane-bound isoform (Homo sapiens) (UniProt Q02297). Briefly: small molecules binding neuregulin-1 protein – biochemical, small-molecule microarray, fluorescence 635/667, psychiatric disease protein project, primary screen (AID 1075).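 Also: score combines 667 nm spot fluorescence with signal to noise.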 The following applies: NRG1 binding, 635 nm fluorescence, higher = more signal.
Test [7] relates to Neuregulin-1 EGF-like domain. Briefly: small molecules binding NRG1 EGF domain – biochemical, small-molecule microarray, 635 nm fluorescence, primary screen (AID 1081).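 Also: binding of the protein to compounds printed on small-molecule microarray slides.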 The note with it: higher = more signal.
Test [8] in a line: FRG1 expression reporter modulators in myotubes – cell-based, C2C12 myotubes, firefly/Renilla luciferase, luminescence, FRG1 inhibition for FSHD, primary screen (AID 1084). The note with it: FRG1 promoter luciferase, higher = more signal, called active from +8 up or from −8 down.
Test [9] can be described thus: small molecules captured by biotinylated probe aFST – biochemical, small-molecule microarray, fluorescence 635/667, stem cell growth factor project, primary screen (AID 1086).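 Also: score merges 667 nm fluorescence with signal-to-noise of each printed compound spot.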 The following applies: higher = more signal.
Test [10] can be described thus: binders of probe aHhip on microarray, primary screen, stem cell growth factor project, biochemical, small-molecule microarray, fluorescence 635/667 (AID 1087).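 Also: score merges spot fluorescence at 667nm with spot signal to noise ratio.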 The note with it: higher = more signal.
Test [11] deals with PRMT1 (protein arginine N-methyltransferase 1). In words: small molecules binding arginine methyltransferase PRMT1 – biochemical, small-molecule microarray, 635 nm fluorescence, primary screen (AID 1088).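 Also: binding of Prmt1 protein to compounds spotted on small-molecule microarray slides.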 The note with it: higher = more signal.
Test [12] in a line: growth effects on S. cerevisiae YJM789 – YJM789 clinical isolate, OD600, 24 h, basal, primary screen (AID 1089).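 Also: growth of clinical yeast isolate S. cerevisiae YJM 789 seeded 1000 cells per well; test concentration not given here.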 The note with it: higher = more signal, called active from +8 up or from −8 down.
Test [13] in a line: S. pombe growth modifiers, basal conditions – strain 972, OD600, 24 h, no modulator, primary screen (AID 1090).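 Also: basal condition with compound alone and no growth modifier present; test concentration not given here.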 The following applies: S. pombe 972 growth, higher = more signal, called active from +8 up or from −8 down.
A short description of test [14]: budding yeast growth modifiers under rapamycin – strain BY4716, OD600, 96 h, primary screen (AID 1091). Also: test concentration not given here. The following applies: S. cerevisiae BY4716 + rapamycin, higher = more signal, called active from +8 up or from −8 down.
For test [15], the target named is Torsin-1A-interacting protein 2 (Homo sapiens) (UniProt Q8NFQ8). Briefly: small molecules binding lysate-expressed LULL1 – cell lysate, human LULL1 lysate, 635/667 nm fluorescence, primary screen (AID 1092).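 Also: probe is lysate of COS7 cells overexpressing human LULL1; score merges per-feature 667 nm fluorescence with signal-to-noise.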 The note with it: small-molecule microarray, hLULL1 lysate binding, 635 nm fluorescence; higher = more signal.
Test [16] is described as follows: optical density change of DRC41 E. coli – strain DRC41, OD650, 24 h, E. coli filamentation project, primary screen (AID 1093).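 Also: MC1000 strain lacking acrAB efflux and sulA so SOS filamentation is blocked; test concentration not given here.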 The following applies: E. coli DRC41 growth, higher = more signal, called active from +8 up or from −8 down.
A short description of test [17]: probe aLefty2 binding to arrayed compounds – biochemical, biotinylated probe, 635/667 nm fluorescence, primary screen (AID 1094).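 Also: score merges spot fluorescence near 667 nm with spot signal-to-noise ratio.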 The following applies: small-molecule microarray, higher = more signal.
The subject of test [18] is Noggin (protein binding on small-molecule microarray). Briefly: small molecules binding Noggin protein – biochemical, 635/667 nm fluorescence, primary screen (AID 1095).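 Also: score merges 667 nm feature fluorescence with signal to noise over triplicate slides.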 The note with it: 635 nm fluorescence, higher = more signal.
The target in test [19] is Neurogenic locus notch homolog protein 3 (Homo sapiens) (UniProt Q9UM47). Briefly: small molecules binding NOTCH3 protein – biochemical, 635/667 nm fluorescence, primary screen (AID 1096). The following applies: small-molecule microarray, 635 nm fluorescence, higher = more signal.
A short description of test [20]: probe aEGFR binding to arrayed compounds – biochemical, biotinylated probe, 635/667 nm fluorescence, primary screen (AID 1097).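 Also: probe is a biotinylated anti-EGFR antibody binding compounds printed on slides; score combines fluorescence near 667 nm and signal to noise of each spot.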 The following applies: small-molecule microarray, higher = more signal.

Active and inactive are the calls of the source.

Neurogenic locus notch homolog protein 3 (Homo sapiens), sequence (Q9UM47 whole entry, looked up): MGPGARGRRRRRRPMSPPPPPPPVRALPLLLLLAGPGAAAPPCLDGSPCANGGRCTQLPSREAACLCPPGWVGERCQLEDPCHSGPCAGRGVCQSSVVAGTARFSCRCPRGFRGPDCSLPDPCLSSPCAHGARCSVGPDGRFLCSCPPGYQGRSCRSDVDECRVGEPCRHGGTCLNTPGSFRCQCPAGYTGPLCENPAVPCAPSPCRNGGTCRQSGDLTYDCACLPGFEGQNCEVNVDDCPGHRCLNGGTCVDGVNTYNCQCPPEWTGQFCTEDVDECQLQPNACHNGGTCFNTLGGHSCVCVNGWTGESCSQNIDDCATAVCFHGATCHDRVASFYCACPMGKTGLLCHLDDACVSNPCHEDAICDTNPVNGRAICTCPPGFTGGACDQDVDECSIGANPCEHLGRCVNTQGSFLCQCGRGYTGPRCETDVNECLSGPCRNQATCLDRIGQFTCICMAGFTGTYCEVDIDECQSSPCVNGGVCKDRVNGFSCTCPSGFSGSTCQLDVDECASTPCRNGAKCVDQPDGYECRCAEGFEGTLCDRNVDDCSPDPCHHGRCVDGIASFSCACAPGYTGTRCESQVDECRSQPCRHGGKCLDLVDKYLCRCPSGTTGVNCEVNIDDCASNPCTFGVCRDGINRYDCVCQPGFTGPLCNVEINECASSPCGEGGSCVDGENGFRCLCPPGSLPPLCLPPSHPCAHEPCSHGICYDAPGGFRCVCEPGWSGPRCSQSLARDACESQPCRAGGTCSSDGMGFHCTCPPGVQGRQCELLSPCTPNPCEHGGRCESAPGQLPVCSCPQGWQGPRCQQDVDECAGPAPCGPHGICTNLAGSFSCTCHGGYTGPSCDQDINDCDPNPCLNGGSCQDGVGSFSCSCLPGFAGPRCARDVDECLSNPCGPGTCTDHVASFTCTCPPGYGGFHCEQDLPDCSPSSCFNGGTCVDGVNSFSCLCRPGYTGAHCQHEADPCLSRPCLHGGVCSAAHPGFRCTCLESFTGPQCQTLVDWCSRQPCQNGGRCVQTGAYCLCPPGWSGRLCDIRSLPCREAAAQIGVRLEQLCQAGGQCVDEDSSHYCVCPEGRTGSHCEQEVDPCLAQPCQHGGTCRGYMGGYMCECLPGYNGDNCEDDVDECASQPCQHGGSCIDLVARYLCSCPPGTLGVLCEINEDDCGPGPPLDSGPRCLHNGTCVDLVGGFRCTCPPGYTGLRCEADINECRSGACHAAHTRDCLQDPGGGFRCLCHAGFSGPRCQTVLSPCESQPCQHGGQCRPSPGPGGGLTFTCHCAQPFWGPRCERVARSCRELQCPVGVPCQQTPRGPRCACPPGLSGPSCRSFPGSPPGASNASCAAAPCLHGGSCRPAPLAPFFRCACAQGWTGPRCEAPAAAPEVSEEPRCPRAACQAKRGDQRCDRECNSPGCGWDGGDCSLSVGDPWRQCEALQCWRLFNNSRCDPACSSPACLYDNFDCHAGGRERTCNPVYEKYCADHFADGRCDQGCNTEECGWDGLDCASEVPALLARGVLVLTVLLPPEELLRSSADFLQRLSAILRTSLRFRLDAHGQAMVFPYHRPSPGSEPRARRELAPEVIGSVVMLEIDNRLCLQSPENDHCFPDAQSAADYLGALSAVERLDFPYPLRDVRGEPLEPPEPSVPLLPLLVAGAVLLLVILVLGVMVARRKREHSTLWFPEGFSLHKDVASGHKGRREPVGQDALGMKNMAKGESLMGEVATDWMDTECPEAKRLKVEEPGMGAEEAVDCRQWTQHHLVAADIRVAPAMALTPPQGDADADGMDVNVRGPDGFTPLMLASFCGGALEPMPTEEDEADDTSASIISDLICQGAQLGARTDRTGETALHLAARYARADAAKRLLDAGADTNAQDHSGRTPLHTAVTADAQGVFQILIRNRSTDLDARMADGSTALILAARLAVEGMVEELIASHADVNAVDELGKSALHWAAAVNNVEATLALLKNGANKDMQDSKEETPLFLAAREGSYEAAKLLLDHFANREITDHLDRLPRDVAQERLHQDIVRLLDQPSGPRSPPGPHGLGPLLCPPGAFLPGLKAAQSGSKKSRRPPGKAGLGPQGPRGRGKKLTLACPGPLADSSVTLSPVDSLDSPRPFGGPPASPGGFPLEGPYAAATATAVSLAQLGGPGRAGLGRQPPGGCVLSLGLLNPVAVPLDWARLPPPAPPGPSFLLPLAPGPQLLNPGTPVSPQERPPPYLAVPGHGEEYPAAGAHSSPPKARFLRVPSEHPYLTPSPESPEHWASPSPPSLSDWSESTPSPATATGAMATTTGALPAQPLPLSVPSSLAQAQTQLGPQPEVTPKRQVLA
Torsin-1A-interacting protein 2 (Homo sapiens), sequence (Q8NFQ8 whole entry, looked up): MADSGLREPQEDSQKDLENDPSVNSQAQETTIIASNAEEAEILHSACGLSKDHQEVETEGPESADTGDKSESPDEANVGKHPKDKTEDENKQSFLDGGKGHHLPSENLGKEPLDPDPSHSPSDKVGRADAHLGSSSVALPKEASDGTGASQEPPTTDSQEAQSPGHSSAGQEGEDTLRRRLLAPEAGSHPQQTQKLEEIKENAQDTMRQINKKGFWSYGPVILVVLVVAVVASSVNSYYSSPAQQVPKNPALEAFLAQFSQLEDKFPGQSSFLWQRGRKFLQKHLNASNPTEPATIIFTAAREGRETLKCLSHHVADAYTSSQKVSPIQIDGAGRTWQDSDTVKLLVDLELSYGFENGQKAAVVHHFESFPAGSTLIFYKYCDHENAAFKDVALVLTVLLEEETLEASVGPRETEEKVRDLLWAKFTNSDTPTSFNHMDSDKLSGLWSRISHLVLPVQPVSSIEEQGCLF
Pro-neuregulin-1, membrane-bound isoform (Homo sapiens), sequence (Q02297 whole entry, looked up, the tested form may be a part, canonical isoform): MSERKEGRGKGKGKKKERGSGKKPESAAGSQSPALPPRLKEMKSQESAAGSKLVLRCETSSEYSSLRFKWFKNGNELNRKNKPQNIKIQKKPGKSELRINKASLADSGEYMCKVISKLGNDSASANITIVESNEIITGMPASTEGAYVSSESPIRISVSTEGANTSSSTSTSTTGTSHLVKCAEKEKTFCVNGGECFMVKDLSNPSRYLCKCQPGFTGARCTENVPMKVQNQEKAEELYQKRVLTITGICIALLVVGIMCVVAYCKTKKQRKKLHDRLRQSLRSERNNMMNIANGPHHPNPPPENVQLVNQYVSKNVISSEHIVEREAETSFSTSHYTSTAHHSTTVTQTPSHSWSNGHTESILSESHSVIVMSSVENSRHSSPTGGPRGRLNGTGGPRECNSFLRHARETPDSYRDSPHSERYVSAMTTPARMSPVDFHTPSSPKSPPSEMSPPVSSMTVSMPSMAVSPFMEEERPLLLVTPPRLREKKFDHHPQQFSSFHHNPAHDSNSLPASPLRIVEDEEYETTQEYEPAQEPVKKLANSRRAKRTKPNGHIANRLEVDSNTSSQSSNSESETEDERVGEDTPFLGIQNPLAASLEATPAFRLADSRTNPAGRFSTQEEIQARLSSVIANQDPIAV

In the case of `CC(C)(C)OC(=O)CC[C@@]1(C(=O)NCCN2CCOCC2)N=C(c2ccc(OCCCO)cc2)O[C@@H]1c1ccccc1N=[N+]=[N-]`, the composite z-score was determined as 0.793 in test [1]; 0.122 in test [2]; 0.0789 in [3]; 1.01 in [4]; 1.49 in test [5]; 1.56 in test [6]. For the same compound, the composite z-score worked out at 1.32 in [7]; 1.67 in test [9]; 0.232 in test [10]; 1.45 in test [11]; 3.09 in [15]; 0.591 in [17]. Further, the composite z-score is -0.0404 in [18], 1.11 in test [19] and 0.171 in test [20]. The z-score is 4.07 (inactive) in test [8]; -0.174 (inactive) in [12]; -0.182 (inactive) in test [13]; -0.336 (inactive) in test [14]; -0.115 (inactive) in test [16].

On to `COC(=O)[C@@]1(Cc2ccc(F)cc2)[C@H]2c3cc(C(=O)N4CCCC4)n(Cc4ccc(C)o4)c3C[C@H]2CN1C(=O)c1ccccc1`, for which the composite z-score in [1] amounted to 0.285; in test [2] it was 0.145; in [3] it was 0.157; in test [4] it was 0.883; in test [5], 1.53; in test [6] it was 0.714. For the same compound, the composite z-score came to 1.14 in [7]; 1.29 in [9]; 0.2 in test [10]; 0.812 in test [11]; 2.88 in [15]; 0.381 in test [17]. For the same compound, the composite z-score in test [18] was 1.2; in test [19], 0.556; in [20] it was 0.277. Also, the z-score was 1.62 (inactive) in test [8]; -0.849 (inactive) in test [12]; -0.0545 (inactive) in test [13]; 0.0836 (inactive) in [14]; -0.673 (inactive) in test [16].

For the compound `O=C1O[C@H](c2ccccc2)[C@H](c2ccccc2)N2[C@H]1[C@@H](C(=O)NC[C@H](O)c1ccccc1)[C@]1(C(=O)Nc3ccccc31)[C@H]2c1ccc(OCCO)cc1`, the composite z-score in [1] is 0.0809; in test [2], 0.267; in [3], -0.039; in test [4] it was 0.345; in test [5] it was 0.404; in test [6], 1.05. Also, the composite z-score in test [7] is 1.21; in test [9] it was 0.368; in test [10] it was 0.0551; in test [11], 1.58; in [15], 2.39; in test [17], -0.147. Further, the composite z-score in test [18] is 0.234; in test [19] it was 0.797; in test [20], -0.0244. Moreover, the z-score in test [8] was 1.8 (inactive); in [12] it was 2.12 (inactive); in test [13] it was 1.93 (inactive); in test [14] it was 5.07 (inactive); in test [16] it was -0.965 (inactive).

`CC(C)c1ccc(NN2C(C(O)c3cc(C(F)(F)F)cc(C(F)(F)F)c3)C=CC3C(=O)N(c4ccccc4)C(=O)C32)cc1` (stereo not given): the composite z-score in test [1] was 0.43; in [2] it was -0.165; in test [3], -0.0165; in test [4], 0.13; in test [5] it was 1.24; in test [6] it was 1.69. The composite z-score in [7] was 1.28; in test [9], 0.273; in [10], 0.213; in test [11] it was 0.353; in [15], 3.22; in test [17], -0.0831. Also, the composite z-score in test [18] was -0.722; in test [19] it was 0.245; in test [20], -0.152. The z-score in test [8] is 0.0782 (inactive); in [12], 0.89 (inactive); in test [13] it was 0.183 (inactive); in test [14] it was 3.38 (inactive); in [16] it was -2.08 (inactive).

Turning to `C=CCC(OC(C)=O)[C@@H]1[C@@H](N(Cc2ccc(-c3ccccc3)cc2)C(=O)Cc2ccc(F)cc2)c2cc(OCCCO)ccc2N1C(=O)c1ccc(-c2ccccc2)cc1` (stereo not given in full), the composite z-score in [1] was 0.124; in [2], 0.143; in test [3] it was -0.0145; in [4], -0.0694; in test [5], -0.305; in [6] it was -0.23. Also, the composite z-score in [7] is -0.937; in test [9], 0.0621; in [10], -0.0994; in test [11] it was -0.838; in test [15], -0.404; in test [17] it was 0.0631. In addition, the composite z-score was -0.237 in [18], -0.239 in test [19] and -0.0372 in [20]. The z-score in test [8] is -0.432 (inactive); in [12], -2.19 (inactive); in [13], -0.379 (inactive); in [14], -0.694 (inactive); in test [16], 0.996 (inactive).
